KB-V1 MDR tox: kills drug-selected multidrug resistant KB-V1 cells; KB-V1 MDR cells viability, CellTiter-Glo, 72 h; 400,000 compounds, 3.4% hits; AID 1347076; Potency, µM (series often up to 46.1 µM), most hits filed as cytotoxic; also: nearly all actives have a fitted effect of over 60% in size
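KB-V1 MDR subline cells in DMEM (phenol-red free, 10% FBS) exposed to compounds in qHTS concentration series for 72 h at 37 degrees C. Viability read by CellTiter-Glo luminescence; concentration-effect curves fitted after normalization and correction.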
DT40 TDP1 CPT: growth inhibition of DT40 Tdp1-/-;hTDP1 cells with camptothecin (screen for TDP1 inhibitors); chicken DT40 Tdp1-/-;hTDP1 cells + 20 nM CPT, ATP luminescence, 48 h; 420,000 compounds, 12% hits; Potency, µM (series often up to 46.2 µM), actives largely listed as inhibitors; also: nearly all actives have a fitted effect of over 55% in size
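Chicken DT40 Tdp1-/- cells complemented with human TDP1, 400 cells/well, exposed to compounds plus 20 nM camptothecin for at least 48 h at 37 C; viability read as ATP content by CellTiter-Glo luminescence.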
HT1080-NT tox: kills 2HG-producing HT-1080-NT fibrosarcoma cells; HT-1080-NT fibrosarcoma viability, CellTiter-Glo ATP luminescence, 48 h; 360,000 compounds, 1.6% hits; Potency, µM (doses to about 46.1 µM), hits mostly cytotoxic; AID 686970;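 also: NT is the 2HG producing partner of a matched IDH1 knockdown line; nearly all actives have a fitted effect of over 55% in size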
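Luminescent CellTiter-Glo readout after 48 hours of compound exposure at 37 degrees C defined viability of HT-1080-NT cells. Activity was normalized to DMSO wells and cell-free media wells; concentration-response curves were fitted and assigned curve classes.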
TDP1 cell noCPT: qHTS for Inhibitors of human tyrosyl-DNA phosphodiesterase 1 (TDP1): qHTS in cells in absence of CPT; DT40 Tdp1-/- hTDP1 cells, no CPT, ATP luminescence, 48 h; Potency, µM (titrated, usually from 46.2 µM), usual class: inhibitors; 420,000 compounds, 15% hits; AID 686978, 2013; also: nearly all actives have a fitted effect of over 55% in size
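Camptothecin absent (DMSO only). Human TDP1-complemented DT40 knockout cells, 400 cells/well, 37 °C for minimum 48 hr; ATP measured via CellTiter-Glo, 30 min dark incubation, luminescence.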
KB-3-1 tox: kills parental KB-3-1 adenocarcinoma cells. 400,000 compounds, 1.4% hits. Potency, µM (highest dose often 46.1 µM), hits mostly cytotoxic. KB-3-1 viability, CellTiter-Glo ATP luminescence, 72 h; also: nearly all actives have a fitted effect of over 60% in size
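Here the drug-naive KB-3-1 line serves as comparator for MDR sub-line selectivity; cells received compound titrations, 72 h at 37 °C, then CellTiter-Glo readout.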
HT1080 IDH1KD tx: toxicity to HT-1080 IDH1 knockdown cells (counter line); HT-1080 IDH1 knockdown viability, ATP luminescence, 48 h; Potency, µM (titrated, usually from 46.1 µM), most hits filed as cytotoxic; 360,000 compounds, 2% hits; AID 686971
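Luminescent ATP read-out (CellTiter-Glo, 10 min at room temperature) after 48 h compound exposure at 37 °C gave viability of IDH1-knockdown HT-1080 cells. Activity was normalised to DMSO and cell-free wells, then fitted as concentration-response curves.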
Numbers stand for hits; ! = a repeat was not active; [ ] = remark or other dose. A selection: hits, their analogues and other compounds. The true share with any hit is near 19%. Calls follow the shape of the dose curve; as a rule, active = well fitted curve in the direction sought with a large enough effect; inconclusive = small, poorly fitted or top-dose-only effect, or another doubt; inactive = no such curve, though single readings can be large; an effect the other way counts as inactive or inconclusive.

For O=c1oc2ccccc2nc1/C=C(\O)c1ccc(Br)cc1 the results were KB-V1 MDR tox inactive, DT40 TDP1 CPT inconclusive, HT1080-NT tox inactive, TDP1 cell noCPT inconclusive, KB-3-1 tox inactive and HT1080 IDH1KD tx inactive.
CC1CCN(S(=O)(=O)c2ccc3[nH]cc(C(=O)NCc4ccc(F)cc4)c(=O)c3c2)CC1 was read as KB-V1 MDR tox inactive, DT40 TDP1 CPT inactive, TDP1 cell noCPT inactive and KB-3-1 tox inactive.
`COc1ccc(-c2noc(CN(C(=O)C(C)(C)C)C(C)C)n2)cc1` gave KB-V1 MDR tox 20.6µM, DT40 TDP1 CPT inconclusive, HT1080-NT tox inactive, TDP1 cell noCPT inconclusive, KB-3-1 tox inactive and HT1080 IDH1KD tx inactive.
For COCCCNC(=O)C1CCN(S(=O)(=O)c2ccc3nc4c(c(C(=O)O)c3c2)CCCCC4)CC1 the results were KB-V1 MDR tox inactive, DT40 TDP1 CPT inactive, HT1080-NT tox inactive, TDP1 cell noCPT inactive, KB-3-1 tox inactive and HT1080 IDH1KD tx inactive.
CCOc1cc(C)c(S(=O)(=O)NCCCn2ccnc2)cc1C was read as KB-V1 MDR tox inactive, DT40 TDP1 CPT inconclusive, HT1080-NT tox inactive, TDP1 cell noCPT inconclusive, KB-3-1 tox inactive and HT1080 IDH1KD tx inactive.
Screening CCOC(=O)c1sc(-c2ccc(F)cc2)cc1NC(=O)Nc1ccccc1OC returned KB-V1 MDR tox inconclusive, DT40 TDP1 CPT 16.4µM, HT1080-NT tox inactive, TDP1 cell noCPT inconclusive, KB-3-1 tox inactive and HT1080 IDH1KD tx inactive.
`Cc1cc(C(=O)COc2cccnc2[N+](=O)[O-])c(C)n1-c1ccccc1` gave KB-V1 MDR tox inactive, DT40 TDP1 CPT inconclusive, HT1080-NT tox inactive, TDP1 cell noCPT 21µM, KB-3-1 tox inactive and HT1080 IDH1KD tx inconclusive.
Screening CCOc1ccc(NC(=O)N2CCN(c3ccc(Cl)c(Cl)c3)CC2)cc1 returned DT40 TDP1 CPT inconclusive and TDP1 cell noCPT 1.3µM.
`CC(C)(C)NC(=O)CSc1nc2ccc(NC(=O)CSc3nnc(N)s3)cc2s1` gave KB-V1 MDR tox inactive, DT40 TDP1 CPT 21µM, HT1080-NT tox inactive, TDP1 cell noCPT 9.2µM, KB-3-1 tox inactive and HT1080 IDH1KD tx inactive.
Screening COC(=O)C1CCN(Cc2ccc3c(c2)CN(C(=O)c2cc(C4CC4)on2)CCO3)CC1 returned DT40 TDP1 CPT inactive[9.04 µM] and TDP1 cell noCPT inactive.
O=C(Cn1cnc2c(OCc3ccccc3)ncnc21)NCc1ccccc1 was read as KB-V1 MDR tox inactive, DT40 TDP1 CPT inconclusive, HT1080-NT tox inconclusive, TDP1 cell noCPT 16µM, KB-3-1 tox inactive and HT1080 IDH1KD tx inconclusive.
`O=C(NC1CCCC1)C(c1ccncc1)N(Cc1ccccc1)C(=O)c1ccc(-c2ccccc2)[nH]1` (centres undefined) gave KB-V1 MDR tox inconclusive, DT40 TDP1 CPT 21µM, HT1080-NT tox inconclusive, TDP1 cell noCPT 16µM, KB-3-1 tox inconclusive and HT1080 IDH1KD tx inconclusive.
`O=C(O)[C@H](Cc1ccccc1)NC(=O)N1CCN(c2ccc(F)cc2)CC1` gave KB-V1 MDR tox inactive, DT40 TDP1 CPT inactive, HT1080-NT tox inactive, TDP1 cell noCPT inactive, KB-3-1 tox inactive and HT1080 IDH1KD tx inactive.
`O=C(COc1cccnc1[N+](=O)[O-])N1CCc2ccccc21` gave KB-V1 MDR tox inactive, DT40 TDP1 CPT inactive, HT1080-NT tox inactive, TDP1 cell noCPT inactive, KB-3-1 tox inactive and HT1080 IDH1KD tx inactive.
Screening CC(=N)c1c(O)cc(C)oc1=O returned KB-V1 MDR tox inactive, DT40 TDP1 CPT inactive, HT1080-NT tox inactive, TDP1 cell noCPT inactive, KB-3-1 tox inactive and HT1080 IDH1KD tx inactive.
Screening CCc1ccc(N(CC)C(=O)c2sc3nc4n(c(=O)c3c2C)CCCC4)cc1 returned KB-V1 MDR tox inactive, DT40 TDP1 CPT 25.9µM, TDP1 cell noCPT 20.6µM and KB-3-1 tox inactive.
COc1cccc(C2=CC(c3cccc(OC)c3OC(F)F)n3nnnc3N2)c1 (centres undefined) was read as KB-V1 MDR tox inactive, DT40 TDP1 CPT inconclusive, HT1080-NT tox inactive, TDP1 cell noCPT inconclusive, KB-3-1 tox inactive and HT1080 IDH1KD tx inactive.
For COc1ccccc1-c1nnc(SCC(=O)Nc2ccc3[nH]c(=O)[nH]c3c2)n1N the results were KB-V1 MDR tox inactive, DT40 TDP1 CPT inactive, HT1080-NT tox inactive, TDP1 cell noCPT inactive, KB-3-1 tox inactive and HT1080 IDH1KD tx inactive.
`Cc1ccc(NC(=O)CSc2nc(-c3ccco3)cc(C(F)(F)F)n2)cc1C` gave KB-V1 MDR tox 4.1µM, DT40 TDP1 CPT 2.3µM, HT1080-NT tox 10µM, TDP1 cell noCPT 3.7µM, KB-3-1 tox 4.1µM! and HT1080 IDH1KD tx 2.5µM.
Screening CC(C)c1ccc(C2(C)NC(=O)N(CC(=O)NC3CCCC(C)C3C)C2=O)cc1 (centres undefined) returned KB-V1 MDR tox inactive, DT40 TDP1 CPT inconclusive, HT1080-NT tox inactive, TDP1 cell noCPT 21µM, KB-3-1 tox inactive and HT1080 IDH1KD tx inactive.
For CC(=O)Nc1ccc(NC(=O)C2(C)Cc3c(-c4ccc(NC(C)=O)cc4)ccnc3O2)cc1 (centres undefined) the results were KB-V1 MDR tox inactive, DT40 TDP1 CPT inactive, HT1080-NT tox inactive, TDP1 cell noCPT inactive, KB-3-1 tox inactive and HT1080 IDH1KD tx inactive.
COCCN(Cc1cc2cc3c(cc2nc1Cl)OCO3)C(=O)Nc1ccccc1OC was read as KB-V1 MDR tox inactive, DT40 TDP1 CPT 16.4µM, HT1080-NT tox inactive, TDP1 cell noCPT 23.1µM, KB-3-1 tox inactive and HT1080 IDH1KD tx inactive.
CN1CCC2(CC1)N=C(c1ccc(F)cc1)C(=S)N2C(=O)c1ccccc1 was read as KB-V1 MDR tox inconclusive, DT40 TDP1 CPT 7.31µM, HT1080-NT tox inactive, TDP1 cell noCPT 11.6µM, KB-3-1 tox inconclusive and HT1080 IDH1KD tx inactive.
For CCOc1ccccc1NC(=O)c1c(NCc2sccc2C)sc2c1CCCCC2 the results were KB-V1 MDR tox inactive, DT40 TDP1 CPT 8.2µM, TDP1 cell noCPT 14.6µM and KB-3-1 tox inactive.
`Cc1ccc(S(=O)(=O)Nc2cc3c(C(=O)OCc4ccccc4)c(C)oc3c3ccccc23)c(C)c1` gave KB-V1 MDR tox inactive, DT40 TDP1 CPT inconclusive, TDP1 cell noCPT inconclusive and KB-3-1 tox inactive.
For CN1C=Nc2c(ncn2C2CCC(CO)O2)C1O (centres undefined) the results were KB-V1 MDR tox inactive, DT40 TDP1 CPT inactive, HT1080-NT tox inactive, TDP1 cell noCPT inactive, KB-3-1 tox inactive and HT1080 IDH1KD tx inactive.
`Oc1ccc(N=Nc2ccc3c(c2)OCCO3)c2cccnc12` gave KB-V1 MDR tox inconclusive, DT40 TDP1 CPT 1.3µM, HT1080-NT tox inconclusive, TDP1 cell noCPT 1.64µM, KB-3-1 tox inconclusive and HT1080 IDH1KD tx 1.3µM.

Screening results (PubChem)
